Consider 40 compounds from PubChem BioAssay (Tox21).

Results filed as inconclusive are left out. Values without a mark were called inactive. Calls come from the whole dose curve; as a rule, active = well fitted activation curve with a large enough effect in the signal ratio in the repeat runs (not every such curve was filed as active); inconclusive = weak or mixed curves, or effect the other way; inactive = flat fitted curve, though single readings scatter; the % refers to the signal ratio.
% is set by controls: 0 for no effect and ±100 for the full control effect.

The target in this assay is Estrogen receptor beta (Homo sapiens) (UniProt Q92731). Kind of assay: qHTS assay to identify small molecule agonists of the estrogen receptor beta (ER-beta) signaling pathway (AID 1259377). To be noted: ER-beta-UAS-bla HEK293T, beta-lactamase FRET ratio, 16 h; series mostly up to 92.4 µM; activation: at the top concentration. The text has this: U.S. Tox21 Program National Center for Advancing Translational Sciences [NCATS] NIH Chemical Genomics Center [NCGC] U.S. Environmental Protection Agency [EPA] National Institutes of Environmental Health Sciences [NIEHS] National Toxicology Program [NTP] U.S. Food and Drug Administration [FDA] Tox21 Assay Overview: Estrogen receptor (ER), a nuclear hormone receptor, plays an important role in development, metabolic homeostasis and reproduction. Two subtypes of ER, ER-alpha and ER-beta, have similar expression patterns with some uniqueness in both types. Endocrine disrupting chemicals (EDCs) and their interactions with steroid hormone receptors like ER causes disruption of normal endocrine function. To identify the compounds that activate ER signaling, an ER beta-UAS-bla GripTite cell line (Life technologies, Madison, WI, USA) containing a beta-lactamase reporter gene under the control of an Upstream Activator Sequence (UAS) was used to screen Tox21 10K compound library.
Estrogen receptor beta (Homo sapiens), sequence (Q92731 whole entry, looked up): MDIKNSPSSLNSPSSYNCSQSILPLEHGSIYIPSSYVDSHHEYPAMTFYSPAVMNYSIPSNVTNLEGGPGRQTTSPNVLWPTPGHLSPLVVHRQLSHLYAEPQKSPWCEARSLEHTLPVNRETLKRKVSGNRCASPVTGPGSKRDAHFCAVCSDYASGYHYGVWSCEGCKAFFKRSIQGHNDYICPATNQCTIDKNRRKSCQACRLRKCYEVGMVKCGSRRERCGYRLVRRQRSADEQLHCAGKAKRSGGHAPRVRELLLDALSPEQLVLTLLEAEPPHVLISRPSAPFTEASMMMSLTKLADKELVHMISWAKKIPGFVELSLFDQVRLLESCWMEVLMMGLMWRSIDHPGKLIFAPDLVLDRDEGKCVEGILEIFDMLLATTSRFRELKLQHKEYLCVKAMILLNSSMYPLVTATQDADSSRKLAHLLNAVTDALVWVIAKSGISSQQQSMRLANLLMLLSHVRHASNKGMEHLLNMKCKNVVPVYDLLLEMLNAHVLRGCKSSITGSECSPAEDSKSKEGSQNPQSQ
Tox21 Assay Protocol Summary: ER-beta-UAS-bla HEK293T cells were dispensed at 2,000 cells/5 uL of assay medium containing 2% charcoal stripped FBS per well into black wall/clear-bottom 1536-well plates using a Multidrop Combi (ThermoFisher Scientific, Waltham, MA) dispenser. After the assay plates were incubated at a 37C and 5% CO2 for 6 hr, 23 nL of compounds dissolved in DMSO, positive controls or DMSO only was transferred to the assay plate by a Pintool station (Kalypsys, San Diego, CA). The plates were incubated at 37C and 5% CO2 for 16 hr. Then 1 uL of LiveBLAzerTM B/G FRET substrate was added using a BioRAPTR FRD (Flying Reagent Dispenser, Aurora Discovery, San Diego, CA). After the plates were incubated at room temperature for 2 hours, fluorescence intensity was measured by an Envision plate reader (PerkinElmer, Shelton, CT).
A general note: Quantitative high-throughput screening tests each substance at several concentrations.
On to `CN1CCC[C@@H]1Cc1c[nH]c2ccc(CCS(=O)(=O)c3ccccc3)cc12`, for which the “activation” value is 8.53% [at 42.5 µM].

On to `CC(=O)OC1C2(C)CCC(C2)C1(C)C` (stereo not given), for which the “activation” value was 1.54%.

With `Cc1cccc(C)c1NC(=O)CN1CCCCCC1`, the “activation” value was 2.22% [at 42.5 µM].

Take `CC(CNC1CCCCC1)OC(=O)c1ccccc1` (stereo not given): the “activation” value was -3.7% [at 42.5 µM].

On to `CC(C)c1ccccc1`, for which the “activation” value was -1.54%.

For `CCOC(=O)NCCC[Si](OCC)(OCC)OCC`, the “activation” value is 8.64%.

With `CC(C)CCCCCCc1ccc(OCCOCCO)cc1`, the “activation” value is 0.95%.

Turning to `CCCCNCCCC`, the “activation” value was 0.554%.

Regarding `CCN[C@H]1CN(CCCOC)S(=O)(=O)c2sc(S(N)(=O)=O)cc21`, the “activation” value is 8.09% [at 42.5 µM].

Consider `Cc1ccc([N+](=O)[O-])c(N)c1`, for which the “activation” value is -0.452%.

Regarding `CCCCCOc1ccc(C2SC(=O)NC2=O)cc1OCC` (stereo not given), the “activation” value is -4.95% [at 42.5 µM].

Take `COc1ccc(Nc2ccc(OC)cc2)cc1`: the “activation” value was -1.47%.

Take `Cc1onc(-c2ccccc2)c1C(=O)Cl`: the “activation” value is 4.41% [at 42.5 µM].

On to `CC1(C)O[C@@H]2C[C@H]3[C@@H]4CCC5=CC(=O)CC[C@]5(C)[C@@]4(F)[C@@H](O)C[C@]3(C)[C@]2(C(=O)CCl)O1`, for which the “activation” value was 0.881% [at 42.5 µM].

On to `OCCN(CCO)CCN(CCO)CCO`, for which the “activation” value was 8.4%.

In the case of `CCCCNC(=S)NCCCC`, the “activation” value is -4.05%.

Consider `CCCCc1ccc2nc(NC(=O)OC)[nH]c2c1`, for which the “activation” value was 4.87% [at 42.5 µM].

`O=C1CCCc2ccccc21`: the “activation” value was -0.922%.

In the case of `NC(=O)Cc1cccc(C(=O)c2ccccc2)c1N`, the “activation” value was 3.75% [at 42.5 µM].

On to `NNS(=O)(=O)c1ccc(Oc2ccc(S(=O)(=O)NN)cc2)cc1`, for which the “activation” value is 1.64%.

As for `O=c1[nH]c(=O)n([C@H]2C[C@H](O)[C@@H](CO)O2)cc1C(F)(F)F`, the “activation” value was -1.1% [at 42.5 µM].

Consider `Nc1cccc(S(=O)(=O)O)c1`, for which the “activation” value is 0.568%.

In the case of `CC(C)Nc1nc(N)nc(Cl)n1`, the “activation” value was -1.18%.

As for `CC(=O)O[C@H]1CC[C@@]2(C)C(=CC[C@@H]3[C@@H]2CC[C@]2(C)C(C(C)=O)=CC[C@@H]32)C1`, the “activation” value was 2.8% [at 42.5 µM].

For the compound `CCOC(=O)C1CC(=O)C(=C(O)C2CC2)C(=O)C1` (stereo not given), the “activation” value is 0.582%.

On to `CC1(C)S[C@@H]2[C@H](NC(=O)C(C(=O)O)c3ccccc3)C(=O)N2[C@H]1C(=O)O` (stereo not given in full), for which the “activation” value is 5.34% [at 42.5 µM].

In the case of `CCN(CC)CC1CCCCN1CC(=O)N1c2ccccc2C(=O)Nc2cccnc21` (stereo not given), the “activation” value was 1.27% [at 42.5 µM].

In the case of `CC(C)NC[C@@H](O)COc1cccc2ccccc12`, the “activation” value was 0.412% [at 42.5 µM].

Take `CCC1(C)NC(=O)NC1=O` (stereo not given): the “activation” value is 0.0221%.

In the case of `CCCCCCn1c(=O)c2c(ncn2C)n(C)c1=O`, the “activation” value was 0.214% [at 42.5 µM].

Turning to `CCOC(=O)CS`, the “activation” value was -3.86%.

Turning to `CC1(O)CSC(C)(O)CS1` (stereo not given), the “activation” value was 9.18%.

Take `Cc1nnc(SCC2=C(C(=O)O)N3C(=O)[C@@H](NC(=O)Cn4cnnn4)[C@H]3SC2)s1`: the “activation” value is 6.36% [at 42.5 µM].

As for `CC(C)O`, the “activation” value was 2.51%.

As to `COC(=O)N[C@H](C(=O)N[C@@H](Cc1ccccc1)[C@@H](O)CN(Cc1ccc(-c2ccccn2)cc1)NC(=O)[C@@H](NC(=O)OC)C(C)(C)C)C(C)(C)C`, the “activation” value is 0.594% [at 42.5 µM].

Consider `CCCCCCCCCC/C=C/C#N`, for which the “activation” value is -4.6%.

For `CCCCC(CC)COC(=O)COc1cc(Cl)c(Cl)cc1Cl` (stereo not given), the “activation” value was 7.73%.

On to `COc1cc2c(cc1N)oc1ccccc12`, for which the “activation” value is -3.2%.

On to `O=c1oc2c(O)c(O)cc3c(=O)oc4c(O)c(O)cc1c4c23`, for which the activation is 0.261% [at 19 µM].

For the compound `CCC(=O)c1ccc2c(c1)N(CCCN(C)C)c1ccccc1S2`, the “activation” value is 0.0671% [at 42.5 µM].
